# Laboratory results as given in PubChem BioAssay (EPA / NIEHS).
# More than one record can exist for a structure, and the calls need not agree. Calls of active or inactive are those of the source. How the source made its calls: active means hit-call score of the fitted dose curve at least 0.9, where 1 is the maximum; inactive means score below 0.9.
# Biological target: Signal transducer and activator of transcription 3 (Homo sapiens) (UniProt P40763)
# Test: ATG_STAT3_CIS: Attagene CIS-FACTORIAL HepG2 Assay for human Signal Transducer and Activator of Transcription 3 (STAT3) (AID 2282963)
# Conditions: HepG2, Attagene cis-factorial STAT3 reporter transcription; actives raise or lower the signal
# Experimental: ATG_CIS is a cell-based, multiplexed-readout assay that uses HepG2, a human liver cell line, with measurements taken at 24 hours after chemical dosing in a 24-well plate.ATG_STAT3_CIS is one of 52 assay component(s) measured or calculated from the ATG_CIS assay. It is designed to make measurements of mRNA induction, a form of inducible reporter, as detected with fluorescence intensity signals by Reverse transcription polymerase chain reaction (RT-PCR) and Capillary electrophoresis technology.Data from the assay component ATG_STAT3_CIS was analyzed into 1 assay endpoint. This assay endpoint, ATG_STAT3_CIS, was analyzed with bidirectional fitting relative to DMSO as the negative control and baseline of activity. Using a type of inducible reporter, measures of mRNA for gain or loss-of-signal activity can be used to understand the reporter gene at the transcription factor-level as they relate to the gene STAT3. Furthermore, this assay endpoint can be referred to as a primary readout, because this assay has produced multiple assay endpoints where this one serves a reporter gene function. To generalize the intended target to other relatable targets, this assay endpoint is annotated to the dna binding intended target family, where the subfamily is stat protein.
# Human liver HepG2 cells are transiently transfected with multiple reporter transcription units (MRTUs) in 6-well plates using FuGene 6 reagent (Roche; 3 ml FuGene/1 mg DNA). The MRTU constructs are regulated by a cis-regulating element (promoter). […] A major difference between the CIS and TRANS system is that in CIS activities of endogenous TFs are measured, whereas the TRANS assay evaluates changes in activities of exogenous, chimeric NR-Gal4 proteins. […] At the end of 24 hour incubation, total RNA was isolated using TriZol reagent (Invitrogen). The isolated RNA is then reverse-transcribed using oligo(dT) primer and Mo-MLV reverse transcriptase (Invitrogen) with DNAse I (Ambion) treatment for 30 min. The one-tenth of the produced cDNA was amplified by PCR using Taq DNA polymerase (Invitrogen) and two reporter sequence-specific primers. The PCR products were fluorescently labeled by primer extension with 6-arboxyfluorescein (6-FAM) 5'-labeled reporter sequence-specific primer (2 min at 95 C, 20 s at 68 C and 10 min at 72 C) and these products were digested with 5U of HpaI (New England Biolabs) for 2h at 37 C. The fragments were purified using Qiaquick PCR columns (Qiagen), analyzed on an ABI 3130xL genetic analyzer (Applied Biosystems) with peak positions identified by using a set of X-rhodamine (ROX)-labeled MapMarker1000 molecular weight standards (BioVentures). The raw capillary electrophoresis data was processed using Attagraph software (Attagene).
# Chain of Signal transducer and activator of transcription 3 (Homo sapiens) (P40763 whole entry, looked up): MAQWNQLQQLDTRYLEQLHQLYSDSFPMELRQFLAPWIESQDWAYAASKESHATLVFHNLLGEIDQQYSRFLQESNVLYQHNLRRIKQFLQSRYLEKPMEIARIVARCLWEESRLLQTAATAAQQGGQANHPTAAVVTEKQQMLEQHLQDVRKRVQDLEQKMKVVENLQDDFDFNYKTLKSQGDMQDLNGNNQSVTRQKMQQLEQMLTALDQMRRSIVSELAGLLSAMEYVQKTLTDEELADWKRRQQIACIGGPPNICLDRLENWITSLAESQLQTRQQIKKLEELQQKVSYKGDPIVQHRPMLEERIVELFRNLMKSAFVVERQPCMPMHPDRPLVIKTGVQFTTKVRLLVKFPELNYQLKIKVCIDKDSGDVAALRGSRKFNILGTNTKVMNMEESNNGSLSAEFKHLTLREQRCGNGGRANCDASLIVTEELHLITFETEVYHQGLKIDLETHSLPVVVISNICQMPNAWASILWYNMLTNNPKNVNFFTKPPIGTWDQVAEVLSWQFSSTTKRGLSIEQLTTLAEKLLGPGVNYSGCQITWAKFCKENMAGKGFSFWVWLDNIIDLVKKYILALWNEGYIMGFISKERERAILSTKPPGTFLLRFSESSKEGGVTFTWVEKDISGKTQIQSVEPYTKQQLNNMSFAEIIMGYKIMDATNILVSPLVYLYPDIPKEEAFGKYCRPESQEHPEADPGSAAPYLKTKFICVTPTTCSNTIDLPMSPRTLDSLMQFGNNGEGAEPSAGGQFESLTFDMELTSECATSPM
SMILES,outcome,AC50
CO[C@@H]1COCC[C@@H]1N[C@@H]1CC[C@@](C(=O)N2CCc3ncc(C(F)(F)F)cc3C2)(C(C)C)C1,inactive,–
O=C1O[C@H]([C@H](O)CO)C(O)=C1O,inactive,–
O=C(O)CN(CC(=O)O)CC(=O)O,inactive,–
CC(=O)[C@@]1(O)CC[C@H]2[C@@H]3CCC4=CC(=O)CC[C@]4(C)[C@H]3CC[C@@]21C,inactive,–
CS(=O)(=O)c1ccc([C@@H](C[C@H]2CCC(=O)C2)C(=O)Nc2cnccn2)cc1Cl,inactive,–
O=[Si]=O,inactive,–
O=NO,inactive,–
O=C1OC(c2ccc(O)cc2)(c2ccc(O)cc2)c2ccccc21,inactive,–
C/C=C/c1ccc(OC)cc1,inactive,–
CSc1ccc(Oc2ccc(S(N)(=O)=O)cc2CN(C)C)cc1C,inactive,–
COc1ccc(C(=O)Nc2nc3ccccc3c(NCc3ccccc3)c2C#N)cc1,inactive,–
NC=O,inactive,–
O=C1NC(=O)C(c2ccccc2)(c2ccccc2)N1,inactive,–
CCCCCCCCCC[N+](C)(C)[O-],inactive,–
CC(C)COC(=O)CCCCC(=O)OCC(C)C,inactive,–
OCC(CO)n1cnc(-c2ccc(F)cc2)c1-c1ccnc(Oc2ccccc2)n1,inactive,–
CCCCCCCCCCCCCCOS(=O)(=O)O,inactive,–
CC(C)(O)c1ccc(CNC(=O)c2cccnc2Oc2ccc(F)cc2)cc1,inactive,–
CCc1nc(N)nc(N)c1-c1ccc(Cl)cc1,inactive,–
CC(=O)OCC(COC(C)=O)OC(C)=O,inactive,–

SMILES,outcome,AC50
O=C(NS(=O)(=O)/C=C/c1cccs1)c1ccc(F)cc1Br,inactive,–
O=C(N[C@@H](c1ccccc1)[C@@H]1CCCCN1)c1cccc(C(F)(F)F)c1Cl,inactive,–
CCC(C)N(C)C(=O)c1cc2ccccc2c(-c2ccccc2Cl)n1 (stereo not given),inactive,–
CCOCCOCCO,inactive,–
CCCCc1nc2cccnc2n1Cc1ccc(-c2ccccc2-c2nnn[nH]2)cc1,inactive,–
COc1ccc(OC(F)(F)F)cc1CN[C@H]1CCCN[C@H]1c1ccccc1,inactive,–
Cc1cc(Cc2ccc(N)c(C)c2)ccc1N,inactive,–
NC(=Nc1ccccc1)Nc1ccccc1,inactive,–
CC(C)c1cccc(C(C)C)c1,inactive,–
CCN(CC)CCOc1ccc(C(=C(Cl)c2ccccc2)c2ccccc2)cc1,inactive,6.09 µM (active)
O=Cc1ccccc1C=O,inactive,–
O=C(O)c1cccnc1,inactive,–
Cn1cnc2c1c(=O)[nH]c(=O)n2C,inactive,–
CCCCCCCC(=O)OC,inactive,–
CC(=O)O,inactive,–
CCCCCCC(CCCCCCCCCCC(=O)OCC(COC(C)=O)OC(C)=O)OC(C)=O (stereo not given),inactive,–
N[C@@H](Cc1c[nH]c2ccccc12)C(=O)O,inactive,–
CC(COCC(C)OC(=O)c1ccccc1)OC(=O)c1ccccc1 (stereo not given),inactive,–
CC1(C)C(=O)NC(=O)N1CO,inactive,–
